# Screens (PubChem)
# NadD inh: blocks S. aureus nicotinate mononucleotide adenylyltransferase; inhibition, % at 20 µM; 360,000 compounds, 0.78% hits; purified NadD enzyme, colorimetric absorbance read-out; in the data active = inhibition above about 26%
# Neddyl block: blocks human cullin neddylation. P61081+Q13564. TR-FRET cullin neddylation, biochemical. inhibition, % at 25 µM. 360,000 compounds, 0.58% hits. AID 651699; in the data active = inhibition above about 36%
# Target sequence (P61081 whole entry, looked up): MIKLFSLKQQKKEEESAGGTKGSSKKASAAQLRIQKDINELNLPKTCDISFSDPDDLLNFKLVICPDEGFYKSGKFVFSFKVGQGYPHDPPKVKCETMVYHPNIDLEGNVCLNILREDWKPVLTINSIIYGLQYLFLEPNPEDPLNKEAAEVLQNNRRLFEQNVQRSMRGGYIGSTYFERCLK
# Target sequence (Q13564 whole entry, looked up): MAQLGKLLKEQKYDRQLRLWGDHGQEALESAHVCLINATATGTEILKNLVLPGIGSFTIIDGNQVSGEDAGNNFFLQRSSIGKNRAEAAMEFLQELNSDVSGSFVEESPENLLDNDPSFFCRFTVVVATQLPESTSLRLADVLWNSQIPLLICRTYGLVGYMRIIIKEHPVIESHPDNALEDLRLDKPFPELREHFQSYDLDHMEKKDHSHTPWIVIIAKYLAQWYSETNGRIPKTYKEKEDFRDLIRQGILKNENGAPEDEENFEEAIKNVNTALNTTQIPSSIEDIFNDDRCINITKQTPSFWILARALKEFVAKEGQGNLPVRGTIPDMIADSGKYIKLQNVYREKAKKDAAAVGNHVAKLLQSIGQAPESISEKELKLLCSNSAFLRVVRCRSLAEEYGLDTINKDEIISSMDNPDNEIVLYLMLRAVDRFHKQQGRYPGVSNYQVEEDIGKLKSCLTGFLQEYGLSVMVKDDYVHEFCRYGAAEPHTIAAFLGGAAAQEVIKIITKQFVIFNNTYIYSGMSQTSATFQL
# DAGLB inhibitor: diacylglycerol lipase beta (human) inhibition; 340,000 compounds, 0.059% hits; inhibition, % at 5.17 µM; HEK293T DAGLB membrane lysate, EnzChek fluorogenic substrate; Q8NCG7; in the data active = inhibition above about 34%
# ARNT TACC3 PPI: disruptors of human ARNT/TACC3 interaction | AID 623870 | 390,000 compounds, 0.66% hits | Q9Y6A5 | AlphaScreen His-ARNT PAS-B/GST-TACC3 binding, luminescence; TACC3 fragment carries E629A point mutation | inhibition, % at 9.99 µM;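 active = mean inhibition of replicates at least 50% and at least half of replicates each reaching 50%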
# sPLA2-III inh: Blocks human group III sPLA2 activity. Q9NZ20. QFRET BODIPY PC-A2 liposome hydrolysis, fluorescence. 370,000 compounds, 0.56% hits. inhibition, % at 12.2 µM;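 active = inhibition above mean plus 3 SD of compounds lying within the high and low control bounds, cut at about 19% in these data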
# Neddyl conf: confirmation of human cullin neddylation inhibitors | AID 652217 | calls only at 25 µM | 1,800 compounds, 13% hits | TR-FRET cullin neddylation biochemical assay | shares compounds with Neddyl block; in the data active = inhibition above about 40%;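 note: neddylation substrate is the cullin 1 ring ligase complex with SKP2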
# Hits are given with their value; - = inactive; . = no result given; + = active, no number. Hits are enriched below; roughly 2% of the tested compounds scored in any of these assays.
SMILES,NadD inh,Neddyl block,DAGLB inhibitor,ARNT TACC3 PPI,sPLA2-III inh,Neddyl conf
NC(=S)n1[nH]c(-c2ccc([N+](=O)[O-])cc2)c(N=Nc2cccc([N+](=O)[O-])c2)c1=O,77,-,-,-,-,.
O=C(N/N=C\c1cc([N+](=O)[O-])ccc1N1CCCC1)c1ccccn1,-,-,-,.,-,.
c1coc(C2Nc3ccccc3C3OCCC23)c1 (configuration not stated),-,40.1,-,-,-,-
Cc1ccsc1/C=N/Nc1nc(Cl)c(Cl)cc1Cl,-,39,-,-,-,-
C=CCN=C1NC(c2ccc(Cl)cc2)C(C(=O)OC)=C(C)N1C (configuration not stated),.,.,.,.,-,.
COc1cc(C=NNC(=O)c2ccc(NS(=O)(=O)c3cccs3)cc2)cc(Br)c1O,-,50,-,-,-,+
O=C1OC(C(Cl)(Cl)Cl)Nc2ccccc21 (configuration not stated),-,38.5,.,.,-,-
CCN(CC)C(=O)COC(=O)c1cc(-c2ccc(OC)cc2)nc2ccccc12,-,.,-,-,-,.
Cc1cc(C(=O)NCc2ccccc2)c(=O)[nH]c1C,-,53.0,-,-,-,+
Cc1cc(-c2ccccc2)nc(N(C)N)c1S(C)(=O)=O,-,38.8,-,-,-,-
CCCNC(=O)C[C@@H]1C[C@H]2c3cc(NC(=O)c4cccnc4)ccc3O[C@H]2[C@H](CO)O1,.,.,.,-,.,.
CC(C)NC(=O)N(C)C[C@@H]1Oc2ccc(NS(=O)(=O)c3ccc(Cl)cc3)cc2CC(=O)N([C@@H](C)CO)C[C@H]1C,.,.,.,-,.,.
O=C(c1nc2nc(-c3ccc(Cl)cc3)cc(C(F)(F)F)n2n1)N1CCOCC1,-,41.2,-,-,-,-
COCCNC(=O)[C@@H]1CSC2c3ccc(OC)c(OC)c3C(=O)N21 (some centres not stated),-,.,-,-,-,.
CCc1ccc(S(=O)(=O)Nc2c(NC3CCCCC3)c3ccccc3oc2=O)cc1,-,43.1,-,-,.,+
Cc1ccc(/C=C/C(=O)Nc2cccnc2)o1,-,-,-,-,-,.
Cc1cccn2c(=O)c3cc(C(=O)N4CCCCC4C)sc3nc12 (configuration not stated),-,51,-,-,-,+
c1ccc(-c2cc3c(-n4cccc4)ncnc3o2)cc1,-,38.0,-,.,-,-
C=CCOc1ccccc1CNc1ccc2[nH]c(=O)[nH]c2c1,-,47.9,-,-,-,-
CN1C(=O)c2cc(NC(=O)C3CCOCC3)ccc2OC[C@@H]2O[C@H](CC(=O)NC3CCCC3)CC[C@@H]21,.,.,.,-,.,.
Cc1ccc(N=Nc2c(N)[nH]n3c(=O)cc(-c4ccccc4)nc23)cc1,55,-,-,-,-,.
CO[C@@H]1CN(C)C(=O)c2ccc(NS(=O)(=O)c3ccc(C)cc3)cc2OC[C@H](C)NC[C@@H]1C,.,.,.,-,.,.
C/C(=N/NC(=O)c1ccco1)c1ccc(NC(=O)c2ccc(Br)o2)cc1,-,-,-,-,-,.
CCNc1nc(NC(C)C)nc(OCCOC(=O)Nc2ccccc2)n1,-,-,-,-,-,.
Oc1ccc(Br)cc1CNc1cccc2cccnc12,-,-,-,49,-,.
SMILES,NadD inh,Neddyl block,DAGLB inhibitor,ARNT TACC3 PPI,sPLA2-III inh,Neddyl conf
COC(=O)C(=O)/C=C(\O)c1ccc(C)cc1,-,-,-,-,27,.
CN(C)c1ccc(O)c2c1CC1CC3[C@@H](N(C)C)C(=O)C(C(N)=O)C(=O)[C@]3(O)C(=O)C1C2=O (some centres not stated),-,-,-,60,-,.
COCC(=O)Nc1ccc2c(c1)OC[C@@H](C)N(CCC(F)(F)F)C[C@@H](C)[C@H](OC)CN(C)C2=O,.,.,.,-,.,.
Cc1nnc(SCc2ccccn2)n(N)c1=O,-,-,-,+,-,.
CN(C)CCCNC(=O)C[C@H]1C[C@H](C(=O)N2CCCCC2)[C@@]2(C)c3[nH]c4cc(-c5ccco5)ccc4c3CCN2C1=O,-,48,-,-,-,-
C[C@@H]1CN([C@@H](C)CO)C(=O)c2cc(-c3cccnc3)cnc2O[C@@H]1CN(C)C(=O)c1ccccc1F,.,.,.,-,.,.
COc1ccc(OC)c(NC(=O)CSc2sc3c(O)cc(=O)[nH]c3c2C#N)c1,-,-,-,-,-,.
CC(C)NC(=O)Nc1ccc2c(c1)C(=O)N([C@H](C)CO)C[C@@H](C)[C@H](CN(C)C(=O)c1ccccc1)OCCCC[C@H](C)O2,.,.,.,-,.,.
COc1cccc(/C=N/NC(=O)CSc2cccc3cccnc23)c1,-,46,-,96,-,-
C[C@@H]1CN([C@@H](C)CO)C(=O)c2cccc(NC(=O)Nc3ccc(C(F)(F)F)cc3)c2O[C@@H]1CN(C)S(=O)(=O)c1ccc(Cl)cc1,.,.,.,-,.,.
CCN(CC)Cc1c(O)ccc2c(-c3ccccc3)cc(=O)oc12,-,41.6,-,-,-,-
COc1ccc(CN2CCN(c3ncccn3)CC2)c(C)c1C,-,-,-,-,-,.
O=C(C[C@H]1C=C[C@H](NC(=O)Nc2ccccc2)[C@@H](CO)O1)NCc1cccc(F)c1,.,.,.,-,.,.
COc1ccc2cc(/C(C)=N/NC(=O)C3CC3)ccc2c1,-,43,-,-,-,-
N#Cc1sc2nc(C3CC3)cc(-c3ccccc3)c2c1N,-,-,-,-,-,.
CCCCn1c(N)c(N(CCOC)C(=O)c2cc(S(=O)(=O)N3CCOCC3)ccc2F)c(=O)[nH]c1=O,-,-,-,-,-,.
Cc1ccc(/C=c2\sc3nc(-c4ccco4)nn3c2=O)o1,-,-,-,-,.,.
O=C(N[C@@H]1CC[C@@H](CCn2cc(-c3ccccn3)nn2)O[C@H]1CO)c1ccncc1,.,.,.,62,.,.
C[C@H](CO)N1C[C@H](C)[C@@H](CN(C)Cc2ccc(-c3ccccc3)cc2)Oc2ccc(NC(=O)CCCCCC(=O)Nc3ccccc3N)cc2CC1=O,.,.,.,-,.,.
Cc1[nH]c2ccccc2c1/C=N/Nc1nc2ccccc2[nH]1,-,53,.,45,-,.
C[C@H](NC(=O)C[C@H]1C[C@@H]2c3cc(NC(=O)CN(C)C)ccc3O[C@@H]2[C@@H](CO)O1)c1ccccc1,.,.,.,-,.,.
O=c1ccc2cc3c([nH]c4ccc(Br)cc43)oc-2c1O,-,-,43,-,43,.
O=C(O)c1sc2cc(C(F)(F)F)cnc2c1-c1cccs1,-,41.3,.,.,-,+
COCC(=O)Nc1ccc2c(c1)[C@H]1C[C@@H](CC(=O)N3CCc4ccccc4C3)O[C@@H](CO)[C@H]1O2,.,.,.,-,.,.
CCOCCCNC(=S)N(Cc1ccccc1)Cc1nc2ccccc2c(=O)[nH]1,-,-,-,-,-,.
O=C(CCn1c(=O)oc2ccccc21)NCCN1CCc2ccccc2C1,-,-,-,-,-,.
O=c1[nH]c2ccccc2nc1-c1ccccc1,-,50.3,-,-,-,+
Oc1c(Br)cc(Br)cc1CNc1cccc2cccnc12,57,-,-,113,-,.
O=C(N/N=C/c1ccncc1)c1ccccc1[N+](=O)[O-],-,-,-,-,-,.
COC(=O)c1[nH]c2cc(OC)ccc2c1NC(=O)c1ccc2c(c1)OCO2,-,42,-,-,-,-
